# Laboratory results reported in PubChem BioAssay AID504332 (National Center for Advancing Translational Sciences (NCATS), 2011).
# Where “and” joins values, the source holds several entries; their conditions need not be identical. Equal values may be shown once. Out of some 350,000 compounds screened, about 31,000 (8.9%) were called active. About 15% were inconclusive and are not listed. Calls follow the shape of the dose curve; as a rule, active = well fitted inhibition curve with a large enough effect; inconclusive = small, poorly fitted or top-dose-only effect; inactive = no such curve, though single readings can be large or run the other way. What follows is part of a selection rich in actives, with near analogues and random picks from the rest. Entries that show only a call come without a potency.
# Molecular target: Histone-lysine N-methyltransferase EHMT2 (Homo sapiens) (UniProt Q96KQ7)
# Sequence (Q96KQ7 913-1193 limits assumed): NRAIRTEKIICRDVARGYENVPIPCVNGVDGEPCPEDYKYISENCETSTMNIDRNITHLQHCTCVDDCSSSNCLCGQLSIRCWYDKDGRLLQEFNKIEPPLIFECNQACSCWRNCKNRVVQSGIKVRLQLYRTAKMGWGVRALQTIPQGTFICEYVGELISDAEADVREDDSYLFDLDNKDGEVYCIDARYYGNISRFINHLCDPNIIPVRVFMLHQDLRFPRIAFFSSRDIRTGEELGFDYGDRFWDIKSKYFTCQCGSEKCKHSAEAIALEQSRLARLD
# Assay: qHTS Assay for Inhibitors of Histone Lysine Methyltransferase G9a; also: nearly all actives have a fitted effect of over 75% in size
# Conditions: G9a H3K9 monomethylation, AlphaScreen, 2 h; series mostly up to 59 µM
# Method in brief: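 Readings reflect AlphaScreen signal from monomethyl-H3K9 antibody detection. HMT at 20 nM; substrate b-H3K9 500 nM; cofactor SAM 20 uM; 2 h RT reaction; compounds tested as titrations in qHTS with 15 min preincubation.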
# Potency is read from the fitted curve at half-maximal effect.
Compound,Potency,"activity, negative = inhibition"
CC(=O)Nc1ccc(OCC(O)CN2CCN(c3ccccc3Cl)CC2)cc1 (stereo not given),inactive,
O=c1cc(CO)oc(C(Nc2cccc([N+](=O)[O-])c2)c2ccccn2)c1O (stereo not given),0.794 µM (active),
Cc1ccccc1OCC(=O)N(Cc1cccc(F)c1)C1CCS(=O)(=O)C1 (stereo not given),inactive,
Cc1cc(C)cc(-c2nnc(SCC(=O)NC3CC3)o2)c1,,18.2% [at 2.33 µM] (inactive)
O=C(OCCN=C1NS(=O)(=O)c2ccccc21)c1cccc([N+](=O)[O-])c1,inactive,
CC1Cc2cc(/C(O)=C3\C(=O)C(=O)N(CCN4CCOCC4)C3c3ccccc3F)ccc2O1 (stereo not given),inactive,
CCc1c(C)sc(NC(=O)C2c3ccccc3Oc3ccccc32)c1C(=O)OC(C)C,inactive,
Cc1nnc(NC(=O)CSc2nccn2-c2cccc(C)c2C)s1,50.1 µM (active),
Cc1cccc(N2CCN(C(=O)CCn3c(=O)c4cccn4c4cccnc43)CC2C)c1 (stereo not given),inactive,
Cc1cccc(OCC(=O)NC2CC(C)(C)NC(C)(C)C2)c1,inactive,
Cc1ccccc1-n1nc(C)c2c1N=C1C(Cl)=CC(Cl)=CN1C2c1ccc(C(=O)O)cc1 (stereo not given),25.1 µM (active),
NC(=S)N/N=C/c1ccc([N+](=O)[O-])cc1,inactive,
COc1ccccc1CCC(=O)OCC(=O)N1CCN(S(=O)(=O)c2ccc(C)cc2C)CC1,inactive,
CC(=O)c1sc(N/N=C\c2ccc(C)cc2)nc1C,inactive,
CSCCC(NS(=O)(=O)c1ccccc1F)C(=O)N1CC=C(c2ccccc2)CC1 (stereo not given),inactive,
Cc1ccc(N(C)C(=O)C2CCN(S(=O)(=O)c3ccc4c(c3)CCCN4C(=O)C3CCC3)CC2)cc1,inactive,
CSc1nc(Nc2ccc(F)cc2)cc(-c2ccccc2)n1,inactive,
Cc1cc(C)cc(NC(c2nnc(-c3cccc(F)c3)o2)c2ccc(F)cc2Cl)c1 (stereo not given),inactive,
Cc1ccc(C(=O)N/C(=C\c2cn(S(=O)(=O)N(C)C)c3ccccc23)C(=O)N2CCCC2)cc1,inactive,
Cc1ccc(NS(=O)(=O)c2cccs2)cc1S(=O)(=O)N1CCCCCC1,inactive,
Cc1cc(NC(=O)CN2CCC(O)(c3cccc(F)c3)CC2)no1,8.91 µM (active),
COc1cc2ccccc2cc1C(=O)Nc1cccc(-c2nc3ccccc3o2)c1,inactive,
Cc1ccc(Cl)cc1NC(=O)CN1CCN(S(=O)(=O)N2CCOCC2)CC1,,1.26% [at 102 µM] (inactive)
Cc1cc(C)cc(NC(=O)CCS(=O)(=O)c2cc3c4c(c2)CCN4C(=O)CC3)c1,inactive,

Compound,Potency,"activity, negative = inhibition"
COc1ccc(-c2nc(CN3CCC(C(=O)NCc4ccccc4)CC3)c(C)o2)cc1OC,inactive,
N=c1c2c3c(sc2ncn1N)CCCC3,inactive,
Cc1cc(C)c(C(=O)CSc2nc(C)cc(=O)[nH]2)c(C)c1,31.6 µM (active),
COc1ccc(C2(C)ON(c3ccccc3C(F)(F)F)C2=O)cc1 (stereo not given),,1.68% [at 2.33 µM] (inactive)
CCN(CC)c1ccc(/C=N/NC(=O)CNC(=O)c2cccnc2)cc1,inactive,
Cc1ccc2nc(SCC(=O)NC3CCCC3)[nH]c2c1,inactive,
Cc1ccc(CN(C)CC(=O)Nc2cccc([N+](=O)[O-])c2)o1,,-40.5% [at 102 µM] (inactive)
C=CCn1c(CNC(=O)c2ccco2)nnc1SCC(=O)c1ccc(OC)cc1,inactive,
Cc1ccc(Cn2c(CNC(=O)Cc3cccc(C)c3)nc3cccnc32)cc1,inactive,
Oc1ccc(Cn2cc[nH]c2=S)cc1,3.16 µM (active) and 2.99 µM (active),
Cc1ccc2nc(-c3ccc(Br)cc3)cn2c1,,-9% [at 102 µM] (inactive)
Cc1noc2ncnc(NCc3ccccc3Cl)c12,inactive,
COc1cc2c(cc1O)[C@H](Cc1ccc(Oc3cc(C[C@@H]4NCCc5cc(OC)c(O)cc54)ccc3O)cc1)NCC2,12.6 µM (active),
COc1ccc(N2CCN(C(=O)CCc3nc(-c4ccc(C)cc4)no3)CC2)cc1,31.6 µM (active),
CCn1c(=O)c2cc(C(=O)NCCc3ccc(Cl)cc3)sc2c2ccccc21,inactive,
COc1ccc(-c2csc(NC3OC(=O)c4ccccc43)n2)cc1 (stereo not given),inactive,
CN(CC(=O)Nc1ccc(Cl)c(C(F)(F)F)c1)C(=O)CCC(=O)c1ccccc1,inactive,
O=C(NCCS(=O)(=O)NCc1ccc(F)cc1)c1ccccc1,inactive,
COc1ccccc1C(=O)NCCn1cc(SCc2ccccc2Cl)c2ccccc21,inactive,
Cc1ccc(-c2nnc(SCc3ccccc3C)o2)cc1,inactive,
Cc1cc(C)cc(NC(=O)CSc2nc(=O)n(CCN3CCOCC3)c3c2CCC3)c1,inactive,
CC(O)CN(Cc1ccc(Cl)cc1)CC(C)O (stereo not given),14.1 µM (active),
Cc1ccc(Cl)cc1NC(=O)/C(C#N)=C\c1cn(Cc2ccc(F)cc2)c2ccccc12,inactive,
CCOc1ccc(N2CC(C(=O)NCc3ccccn3)CC2=O)cc1 (stereo not given),inactive,

Compound,Potency,"activity, negative = inhibition"
Cn1nnnc1SCC(=O)NNC(=O)c1ccc(Br)cc1,inactive,
O=C(NCc1ccc(Cl)cc1)c1cc(=O)nc2sc(-c3ccccc3)nn12,inactive,
Cc1cc(-c2csc(N)n2)c(C)n1-c1ccccc1,11.2 µM (active),
CN(C)C(=O)c1nc2ccc(Cl)cn2c1CN1CCN(c2ncccn2)CC1,inactive,
CC(C)OC(=O)c1c(NC(=O)c2ccco2)sc2c1CCCC2,inactive,
CCOC(=O)c1ccccc1NC(=O)CSc1nc2ccccc2c(=O)[nH]1,inactive,
O=S(=O)(c1ccc(NC(=S)NN=C(C2CC2)C2CC2)cc1)N1CCOCC1,1.78 µM (active),
O=C(Nc1ccc(Cl)cc1)N1CCc2[nH]c3ccccc3c2C1,inactive,
Cc1cccc(N2CCN(C(=O)c3cccc(S(=O)(=O)N4CCc5ccccc5C4)c3)CC2C)c1 (stereo not given),inactive,
CCc1ccc2ncc(C(=O)c3ccccc3)c(N3CCOCC3)c2c1,56.2 µM (active),
CC1(C)CC(=O)C=C(c2ccc3ncccc3c2)C1,,6.31% [at 2.33 µM] (inactive)
Cc1ccc(C)c(S(=O)(=O)c2nnn3c2nc(N2CCOCC2)c2sccc23)c1,inactive,
O=C(Nc1nnc(S(=O)(=O)N2CCCCCC2)s1)c1cccc(Br)c1,8.91 µM (active),
Cc1ccc(CN2CCN(Cc3ccccc3-c3ccco3)CC2CCO)o1 (stereo not given),inactive,
COc1ccc(Cc2nnc(SCC(=O)Nc3ccc(C)c(Cl)c3)[nH]c2=O)cc1,inactive,
CCCCOc1ccc(CN2C(=O)C(=O)c3cc(Br)cc(C)c32)cc1OC,6.31 µM (active),
O=[N+]([O-])c1ccccc1/C=C/CN1CCC(O)CC1,39.8 µM (active),
Cc1cccc(NC(=O)c2nnn(CC(=O)Nc3ccc(C(C)C)cc3)c2N)c1C,inactive,
COc1cc(C(=O)NCCS(=O)(=O)N2CCN(c3ccccc3)CC2)cc(OC)c1OC,inactive,
CC(=O)Cc1nsc(NC(=O)c2csc3c2CCCC3)n1,2.51 µM (active),
CN(Cc1nc2ccccc2s1)C(=O)c1ccc(F)cc1,inactive,
CCOC(=O)C1CCN(Cc2nnc(-c3cccc(Br)c3)o2)CC1,,-1.61% [at 102 µM] (inactive)
O=C(NCc1ccco1)c1nn2cccnc2c1Cl,inactive,
CCc1nnc(NC(=O)CSc2nc3c(c(=O)n2-c2ccccc2OC)SCC3)s1,,-12.8% [at 12.7 µM] (inactive)

Compound,Potency,"activity, negative = inhibition"
COc1cccc(C(=O)Nc2nnc(S(=O)(=O)N3CCCCC3)s2)c1,inactive,
Cc1ccc(NC(=S)NCc2ccccc2Cl)c(C)c1,inactive,
COc1ccc(/C=C2\SC(=O)N(CCC(=O)NCCCn3ccnc3)C2=O)cc1,,8.95% [at 102 µM] (inactive)
COc1ccccc1CNC(=O)CCn1c(=O)c2ccccc2n(CC(=O)Nc2ccc(Br)cc2F)c1=O,inactive,
CCS(=O)(=O)c1cc([N+](=O)[O-])c(Sc2ccccc2N)s1,1.12 µM (active),
CCOC(=O)Cn1c(CN(Cc2ccccc2)Cc2ccccc2)nc2c1c(=O)[nH]c(=O)n2C,inactive,
C=CCO/N=C/C1=C(O)C(C(=O)OC)C(C)(C)CC1=O (stereo not given),15.8 µM (active),
CCCn1ccc2c(OCC(=O)NCc3ccc(F)cc3)cccc2c1=O,inactive,
COc1cc(NC(=O)c2nn(-c3ccc(C)cc3)c(=O)c3c2c2ccccc2n3C)cc(OC)c1OC,inactive,
Cc1cc2oc(=O)cc(CN3CCN(Cc4ccccc4)CC3)c2cc1C,,8.68% [at 102 µM] (inactive)
Oc1ccc(/C=N/N(Cc2ccccc2)c2ccccc2)cc1,39.8 µM (active),
Cc1ccc(Cc2nnc(SCC(=O)Nc3ccccc3C)[nH]c2=O)cc1,inactive,
O=C(NCc1cccc(Cl)c1)C1CCN(c2nnc(N3CCCC3=O)s2)CC1,inactive,
CC(=O)c1ccc(N2CCN(S(=O)(=O)c3ccc4c(c3)CC(=O)N4C)CC2)cc1,inactive,
COc1ccccc1NC(=O)C(C)OC(=O)c1ccc(-n2cnnn2)cc1 (stereo not given),inactive,
CC(OC(=O)CN1C(=O)COc2ccccc21)C(=O)NCc1ccc(F)cc1 (stereo not given),,-0.855% [at 102 µM] (inactive)
COc1ccc(SCc2cc(=O)c3ccc(C)c(C)c3[nH]2)cc1,inactive,
Cc1ccc(-n2c(SCC(=O)N/N=C/C=C/c3ccccc3[N+](=O)[O-])nc3ccccc3c2=O)cc1,inactive,
Cc1nn(-c2ccc([N+](=O)[O-])cc2)c(N)c1-c1ccccc1,inactive,
Cc1cc(C)cc(NC(=O)Cn2nc(N3CCN(c4ccccc4)CC3)ccc2=O)c1,inactive,
CCc1cccc(NC(=O)c2cc(-c3ccccc3)n[nH]2)c1,inactive,
CC(C)n1c(-c2cccs2)nc2ccccc21,inactive,
Cc1cn(C)c(CC(=O)NCc2ccc(Cl)cc2)c1C(=O)O,inactive,
